# Only some compounds are listed: those with a hit (about 2.2% of all), similar ones and a draw of the others.
# TDP43 rescue: rescues yeast growth from TDP-43 toxicity; AID 652104; Potency, µM (top dose mostly 46.1 µM), usual class: activators; 1.8% of 410,000 active; TDP-43 expressing yeast growth rescue, BacTiter-Glo, 24 h; note: nearly all actives have a fitted effect of over 50% in size
#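 In this qHTS, compounds that restore growth of yeast expressing TDP-43 appear as activators. Cells (OD600=0.02, galactose medium, raffinose-pregrown) are incubated with compound 24 hr at 30 deg C and growth is quantified by BacTiter-Glo.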
# aSyn yeast inh: rescues yeast growth from alpha-synuclein toxicity; AID 652106; 0.14% of 370,000 active; Potency, µM (doses to about 46.1 µM), most hits filed as activators; Yeast expressing alpha-synuclein, growth rescue, BacTiter-Glo, 24 h; note: nearly all actives have a fitted effect of over 65% in size
#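 Galactose-induced alpha-syn yeast (OD600=0.02, raffinose-pregrown) + pinned cpd, 24 hr, 30 deg C; growth by BacTiter-Glo luminescence. Growth restoration scores as activation.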
# Abeta rescue: compounds reversing amyloid beta toxicity in yeast | yeast expressing A-beta42, growth rescue, OD600, 48 h; response scale: 0% DMSO, 100% iron-clioquinol control | Potency, µM (top dose mostly 46.1 µM), most hits filed as activators | 0.063% of 410,000 active | AID 1347071; note: nearly all actives have a fitted effect of over 55% in size
#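 Growth rescue measured by 600 nm absorbance after 48 h yeast culture at 30 C with compound. Values normalized between DMSO and an equimolar ferric chloride plus clioquinol control.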
# Mito fusion yeast: mitochondrial division inhibition or fusion activation; S. cerevisiae fusion-defective mutant growth rescue, CellTiterGlo 48 h; Potency, µM (highest dose often 46.1 µM), most hits filed as activators; 0.23% of 320,000 active; AID 485298; note: nearly all actives have a fitted effect of over 45% in size
#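 S. cerevisiae fusion-defective temperature-sensitive mutants (e.g. fzo1-1, mgm1-5) grown 48 h at 37C in YPEG (ethanol/glycerol non-fermentable) medium with 23 nl compound per well; growth rescue read as CellTiterGlo luminescence.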
# FUS suppressor: FUS proteinopathy suppression in yeast; S. cerevisiae FUS-expressing, growth rescue, OD600, 24 h; Potency, µM (titrated, usually from 76.6 µM), hits mostly activators; 0.24% of 390,000 active; note: nearly all actives have a fitted effect of over 55% in size
#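 Yeast expressing FUS under galactose induction, OD 0.005 in 2% galactose medium; compounds in a dilution series, 24 h at 30C. Growth rescue by absorbance at 600 nm; CP55940 positive control, DMSO negative.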
# Hits are given with their value; . = inactive; ? = inconclusive; / = not tested or not shown; [ ] = dose if it differs, or a comment. Calls come from the whole dose curve; as a rule, active = well fitted curve in the direction sought with a large enough effect; inconclusive = small, poorly fitted or top-dose-only effect, or another doubt; inactive = no such curve, though single readings can be large; an effect the other way counts as inactive or inconclusive.
SMILES,TDP43 rescue,aSyn yeast inh,Abeta rescue,Mito fusion yeast,FUS suppressor
CC(=O)NCCNc1nc2cc(-c3ccccc3CO)sc2c(=O)n1C,35µM,?,.,/,.
O=[N+]([O-])c1cccc(NC(=S)N2CCCC2)c1,.,.,.,.,.
NC(=S)N/N=C/C=C/c1ccccc1,10µM,.,.,.,.
CN(C)c1ccc(/C=C/c2ccnc3ccc(-c4ccccc4)cc23)cc1,/,.,/,/,/
CC(=O)Nc1ccc(-c2sc(Nc3cccc4ccccc34)n[n+]2-c2ccccc2)cc1,.,.,.,.,32µM
Cc1ccc(-n2c(SCc3ccc(Cl)c(Cl)c3)nnc2-c2ccc(C(C)(C)C)cc2)cc1,/,/,/,/,.
O=C(Nc1ccc(Cl)cn1)C1CCCN(c2ncnc3c2nc2n3CCCCC2)C1 (stereo not given),?,.,.,?,.
CCn1c(CN2c3ccccc3Sc3ccccc32)n[nH]c1=S,.,.,16µM,.,.
Cc1ccc2oc(=O)c3cnn(CC(=O)N(C)c4ccc(F)cc4)c3c2c1,.,/,.,/,.
C=CCNc1nc(Nc2ccc(OC)cc2)nc(OC)n1,20µM,.,.,.,.
CCOC(=O)c1cnc(NCc2ccccc2)nc1C,7.08µM,/,.,.,.
O=[N+]([O-])c1cccc(NC(=S)N2CCc3ccccc32)c1,13µM,.,?,.,.
O=C(c1ccc(Br)o1)N1CCN(c2ccc(F)cc2)CC1,13µM,.,.,.,.
C=CCc1cccc(/C=N/NC(=O)c2ccccc2OC)c1O,16µM,.,.,.,.
COc1ccc(NC(=O)Oc2ccccc2)cc1Cl,18µM,.,.,.,.
CC(C)(C)c1ccc(C2=CC(c3ccccc3F)n3ncnc3N2)cc1 (stereo not given),.,.,.,/,?
CCOc1ccc(C2C=C(c3ccc(F)cc3)Nc3ncnn32)cc1 (stereo not given),.,.,.,.,.
CCCCn1c(=O)c2oc3ccccc3c2n(Cc2cccc(C)c2)c1=O,.,/,.,/,.
Cc1c(C(=O)NCc2cccc([N+](=O)[O-])c2)sc(=O)n1Cc1ccc(F)cc1,.,.,.,/,.
Cc1cccc(Nc2ncnc3onc(-c4ccc(F)cc4)c23)c1C,14µM,.,.,.,?
Cc1ccc(C)c(NC(=O)CSc2cccc3cccnc23)c1,5.6µM,.,.,.,.
COc1nc(-c2ccccc2)nc(C)c1CC(=O)O,.,.,.,6.3µM,.
CC1(c2ccc(Cl)cc2)CC(C)(C)N(C(=O)c2ccccc2)c2ccccc21 (stereo not given),.,/,.,/,.
O=C(NNc1nc2cc3c(cc2s1)OCO3)c1cccc(F)c1,5.6µM,.,.,.,.
COc1ccc(/C=N\NC(=O)c2ccccc2F)cc1COc1ccc(F)cc1F,?,.,.,.,.
SMILES,TDP43 rescue,aSyn yeast inh,Abeta rescue,Mito fusion yeast,FUS suppressor
COc1ccc(-c2csc(C(C)(O)c3ccc(F)c(F)c3)n2)cc1OC (stereo not given),22.4µM,.,.,/,.
CN(C(=O)c1nc(-c2cccc(F)c2)n2c1CCCCC2)c1ccccc1F,.,/,.,/,.
Cc1ccc(C(=O)N/N=C/C=C/c2ccccc2)cc1,.[9.22 µM],.,.,.,.
C[C@@]12C(=O)Nc3ccc(Cl)cc3C(=O)N1[C@H]1c3cc(Br)ccc3OC[C@@H]1[C@@H]2c1ccccc1,.,.,.,/,28µM
Cc1ccc(O)c(Nc2nc3ccccc3c3nncn23)c1,.,/,.,/,.
CCC(C)Nc1nc(N)c([N+](=O)[O-])c(NCc2ccccc2)n1 (stereo not given),18µM,.,.,.,.
Cc1ccccc1CNC(=O)CCSCc1cnn(-c2ccccc2)c1-n1cccc1,?,/,.,/,?
CCCCc1ccc(NC(=O)CSc2nc3ccccc3nc2N2CCOCC2)cc1,.,/,.,/,.
CCOC(=O)CSc1nc(N)c(C(=O)Nc2ccc(N(C)C)cc2)s1,.,.,.,.,32µM
CC(C)c1ccccc1OCCNC(=O)c1cncc(Br)c1,20µM,.,.,.,.
c1ccc(CSc2nnc(-c3cccs3)n2Cc2ccco2)cc1,18µM,.,.,.,.
COc1ccccc1N1CCN(CCN2C(=O)CC(=C3c4ccccc4-c4ccccc43)C2=O)CC1,.,.,.,/,16µM
COC(=O)c1ccc2nc(-c3ccc(F)cc3)c(Cc3cccc(F)c3)n2c1,.,.,.,/,.
CCc1ccc(-c2c(C)sc(NC(C)=O)c2C(N)=O)cc1,15.8µM,.,.,.,.
COc1ccc(NC(=O)O/N=C2/CCCc3ccc(OC)cc32)cc1,14.1µM,.,.,.,.
c1ccc(-c2ccc(OCCOCCn3cncn3)cc2)cc1,14µM,.,.,.,.
COc1ccc([C@H]2CC(=O)C=C(c3ccc(C)cc3)C2)cc1OC,13µM,.,.,.,.
CN1CCN(c2ccnc(N(C)CCCCCCN)n2)CC1,/,.,/,/,/
Clc1cccc(CNc2ccn3nc(-c4ccc(OCCN5CCOCC5)cc4)cc3n2)c1,.,?,.,/,.
COc1ccc(C2(c3ccc(OC)cc3)NC(=O)N(CC(=O)NC3(C#N)CCCCC3)C2=O)cc1,.,.[1.84 µM],.,.,14µM
COCCCn1cc(CN2CC=CS2(=O)=O)nn1,/,/,/,/,.
COc1ccc(Br)c(C(=O)N2CCN(S(=O)(=O)/C=C/c3ccccc3)CC2)c1,13µM,.,.,.,.
C/C(CCC12CC3CC(CC(C3)C1)C2)=N\NC(N)=S,.,.,.,.,.
C[C@H]1[C@@H](OC(=O)NC2CCCCC2)CC[C@@]23CCCN2C(=O)CCC[C@@H]13,/,/,/,/,.
O=C(CSc1nnc(SCc2cccc3ccccc23)s1)Nc1ccc(S(=O)(=O)Nc2nccs2)cc1,/,/,/,/,.
SMILES,TDP43 rescue,aSyn yeast inh,Abeta rescue,Mito fusion yeast,FUS suppressor
OCCCNc1c2c(nc3cc(-c4ccc(Cl)cc4)nn13)CCC2,.,.,.,14.1µM,.
CCCCCCCCN1C(=O)[C@H](CC(=O)N2CCN(C(=O)OCC)CC2)C[C@@]2(C(=O)OCC)CCCC=C12,25.1µM,.,.,/,?
O=C1c2ccccc2C(=O)N1C/C=C/CN1C(=O)c2ccccc2C1=O,/,/,/,.,/
Cc1cccc(N2CCN(C(=O)c3cnn(-c4ccc(F)cc4F)c3C3CCN(C(=O)OC(C)(C)C)CC3)CC2)c1C,.,/,.,/,.
CCN(CC)c1ccc(/C=C/c2sc3ccccc3[n+]2CCCCI)cc1,/,.,/,/,/
CCCCN1CN2Cc3ccc(C)cc3C2CS1(=O)=O (stereo not given),/,/,/,/,.
CC(C)(C)c1ccc(C(=O)NCC(c2cccs2)S(=O)(=O)c2ccc(F)cc2)cc1 (stereo not given),?,/,.,/,35.5µM

# Source: PubChem (National Center for Advancing Translational Sciences (NCATS))
